aSyn 5UTR act: Activators working through SNCA 5'UTR binding (MLPCN); alpha-synuclein 5'UTR reporter, activators screen; activity score, % (tested at 7.5 µM), hits read low; 7.1% of 300,000 active; AID 1814; in the data active means activity score below about -60%
A number is an active result; 0 = inactive. Not all results are given here.

SMILES	aSyn 5UTR act
COC(=O)c1sccc1NC(=O)c1ccc(C(C)C)cc1	-86.5
C=CCSc1n[nH]c(-c2ccc(OCCCC)cc2)n1	-89
c1ccc2oc(CCc3nc4ccccc4o3)nc2c1	-99
Cc1ccc(-c2csc(NC(=O)c3ccno3)n2)cc1	-128
CC(C)(C)c1cc(NC(=O)c2cc(F)c(F)c(F)c2F)no1	-63
O=C(O)c1ccc(N/N=C/C(Br)=C/c2ccccc2)cc1	-242
CSc1ccc(C2NC(=O)c3ccccc3N2)cc1 (stereo unspecified)	-126
COc1ccccc1C(=O)NNC(=S)NC(=O)c1cc(OC)c(OC)c(OC)c1	0
Nc1ccc(OC(=O)Nc2ccc(O)cc2)cc1	0
O=C(NCCc1ccccc1)c1ccco1	-85
COc1cccc(-c2nnc(Nc3nc4c(F)cccc4s3)o2)c1	-145
COC(=O)c1ccc(N2C(=O)CC(SCCN)C2=O)cc1 (stereo unspecified)	-83.8
Nc1c(C(=O)Nc2ccc3c(c2)OCCO3)nnn1Cc1cccc(Br)c1	-163
O=C(c1cc2cc(Br)ccc2o1)N1CCCCC1	-146.3
COC(=O)c1ccc(-c2ccc(/C=N/N3C(=O)C4C5C=CC(CC5)C4C3=O)o2)cc1 (stereo unspecified)	-191
CCN1CCN(Cc2ccc(NC(=O)c3cc(NC(=O)C(=O)c4c[nH]c5ccccc45)cc(OC)c3)cc2C(F)(F)F)CC1	0
O=C(Cc1cccs1)NCc1cccc(Cl)c1	-88
O=S(=O)(/N=C(/Nc1ccccc1)c1ccccc1O)c1ccccc1	-79
Cc1ccc(C)c(NC(=O)c2cc(-c3cc(C)c(C)cc3O)n[nH]2)c1	-233
Cc1ccc2nc(SCn3nnc4ccccc4c3=O)[nH]c2c1	-139
COc1cc(/C=C(\C#N)C(=O)N2CCOCC2)ccc1OCc1ccccc1	-120
O=C(N/N=C/c1ccc([N+](=O)[O-])o1)c1cc(-c2cccc(Br)c2)nc2ccccc12	-83
Clc1ccc(COn2nnc3ccccc32)c(Cl)c1	-151
Oc1ccc(-c2csc(-c3c[nH]c4ccccc34)n2)c(O)c1	-323
Cc1snc(SCC(=O)c2ccc(F)cc2)c1C#N	-124
SMILES	aSyn 5UTR act
CCOC(=O)N1CCc2c(sc(NC(=O)C3COc4ccccc4O3)c2C(N)=O)C1 (stereo unspecified)	-109
O=C(NCC1CCCO1)c1cc(-c2ccc(F)cc2)no1 (stereo unspecified)	-263.6
CSc1ccccc1OCc1cc(C(=O)N2CCCC2c2nonc2C)no1 (stereo unspecified)	-144
COc1ccc(C2Nc3ccccc3C(=O)N2c2ccc(C)cc2)cc1Cn1cc([N+](=O)[O-])cn1 (stereo unspecified)	-86.6
Cc1cccc(N=Nc2c(C)nn(-c3ccccc3)c2N)c1C	-124
CCNC(=O)NC(=O)COC(=O)c1ccccc1SCC(=O)NC(=O)NCC	-121.6
O=C(NC1CCCCC1)c1noc2c1CCCCC2	-90
COc1ccc2c(c1)CC/C(=C/c1ccco1)C2=O	-160
Cc1nnc(N/N=C\c2ccc(-c3ccccc3[N+](=O)[O-])o2)n1N	-75
COc1cccc(/C=N/Nc2nc(C)cc(=O)[nH]2)c1OC	-79.4
Cc1ccc(N2C(=O)Nc3cc(Cl)c(Cl)cc3N2O)cc1Cl	-99
CS(=O)(=O)N1CCN(c2ccccc2NC(=O)c2ccc([N+](=O)[O-])o2)CC1	-122.7
O=C(Nc1cccc(Cl)c1)Nc1ccc2c(c1)OCO2	-159
Cc1cccc(-n2ncc3c(NCCCO)ncnc32)c1	-101
CC(C)(C)n1ncc2c(=O)n(CC(=O)NC3CCCCC3)cnc21	-108
CCOC(=O)c1c(C)nc2c3ccccc3ccn12	-90.6
Cc1ccc(-c2nnc(Cc3ccc([N+](=O)[O-])cc3)o2)cc1	-120
COC(=O)c1ccc(NC(=O)Nc2ccc(F)cc2)cc1	-141
Cc1ccc(CNc2ccc3c(c2)ncn3C(C)(C)C)cc1	-97.4
O=C(Nc1cccnc1Cl)c1ccc2c(Cl)c3c(nc2c1)CCC3	-71
COc1ccccc1N1CCN(C(=O)C2c3ccccc3Oc3ccccc32)CC1	0
[O-][n+]1c2cc(C(F)(F)F)ccc2c2n1CCN=C2c1ccc(Cl)cc1	-65.1
Nc1nc(Nc2ccc(Cl)cc2)nc(NCc2ccco2)c1[N+](=O)[O-]	-75
CC1N/C(=C\C(=O)c2ccccc2)N(O)C1(C)C (stereo unspecified)	-124
c1ccc(-c2nc3nc4ccccc4nc3n2Cc2ccco2)cc1	-106
SMILES	aSyn 5UTR act
NNc1nc2c(-c3cccc(C(F)(F)F)c3)nnn2c2ccccc12	-70.9
CC1CCC/C(=C\Nc2ccc(O)cc2)C1=O (stereo unspecified)	-116
Cc1ccc(CNC(=O)c2ccc([N+](=O)[O-])o2)cc1	-70
CCC(=O)N1CCN(c2ccc(NC(=O)c3ccc([N+](=O)[O-])o3)cc2Cl)CC1	0
COc1cccc(C(=O)/C=C/Nc2ccc(NC(C)=O)cc2)c1	-125
CCOC(=O)N1CCN(C(=O)CSCC(=O)Nc2nc(-c3ccc(Cl)s3)cs2)CC1	-85
Cn1c(/C=C/c2ccccc2)nc2ccccc2c1=O	-137
CCOC(=O)c1sc(-c2cccs2)nc1C	-65
CCn1c2ccccc2c2cc(NC(=O)CSc3nnc(-c4cccc(F)c4)o3)ccc21	-68
O=C(N/N=C/C(Br)=C/c1ccccc1)NC1CCCCC1	-85
O=[n+]1c2c(n([O-])c3cc(F)c(N4CCCC4)cc31)CCCC2	-77.0
Cc1ccc(Nc2nc(N)nc(CSC(=S)N3CCOCC3)n2)c(C)c1	-93
O=C1CCNc2cc3ccccc3cc21	0
CCC(=O)Nc1ccc(C(=O)OCc2ccccc2Cl)cc1	-168
CC1CC1c1ccc(/C=C(\C#N)C(=O)Nc2ccccc2Cl)o1 (stereo unspecified)	-192
Cc1cc(C)nc(Sc2ccc3nnnn3n2)n1	-72
Cn1c(=N)n(CC(=O)c2cccs2)c2ccccc21	-92.1
CC1(C)C2C/C(=N\O)C(C)(/[N+]([O-])=C/c3cccc([N+](=O)[O-])c3)CC21 (stereo unspecified)	-62
COc1ccc(-n2ncc3c(NCC4CCCO4)ncnc32)cc1 (stereo unspecified)	-140
CCN(CC)c1ccc(/C=N/N=C(N)N)c(O)c1	0
Cc1nc(Nc2ccncc2)c2oc3ccccc3c2n1	-66.1
CCCOC1CCCN(C(=O)c2cc(COc3c(F)cccc3F)on2)C1 (stereo unspecified)	-136
O=C(Nc1ccccc1)OCCOc1ccccc1	-143
CCN(CC)CCNC(=O)/C(=C/c1cn(C)c2ccccc12)NC(=O)c1ccc(OC)c(OC)c1	-64
CCCOc1ccc(C(=O)NNC(=S)NC(=O)c2ccccc2)cc1	0
SMILES	aSyn 5UTR act
O=C(NCC1CCCCC1)c1cc2ccccc2cc1O	-109.1
CC(=O)Nc1nc(NC(=O)/C=C/c2ccccc2)n(-c2ccccc2)n1	0
O=C(Nc1nc2c(s1)CN(Cc1ccccc1)CC2)c1c(F)cccc1F	-82
COc1cccc(C(=O)Cn2c(=N)n(C)c3ccccc32)c1	0
COc1ccc(NC(=O)c2ccc(Br)o2)c([N+](=O)[O-])c1	-109
COc1ccc(NC(=O)c2ccc(C)o2)c([N+](=O)[O-])c1	-102
CSc1nnc2c(n1)OC(C)N(C(=O)c1ccccc1)c1ccccc1-2 (stereo unspecified)	-65
Cc1ccccc1/C=C\c1nc2ccccc2c(=O)[nH]1	-142.2
Cc1ccc2nc(-c3ccc(NC(=O)COC(=O)c4ccc(=O)[nH]c4)cc3)sc2c1	-67
COc1ccc(C(=O)N/N=C/c2sc3ccccc3c2O)cc1	0

Screens from PubChem.
